31 molecules from ChEMBL document CHEMBL1157539, “Thousands of chemical starting points for antimalarial lead identification” (Nature, 2010) can be followed below.

What all share (type): functional
The subject of assay [1] is Plasmodium falciparum. The assay is described as follows: GSK_TCMDC: Inhibition of Plasmodium falciparum 3D7 in whole red blood cells, using parasite LDH activity as an index of growth. Test compounds present at 2uM.
Assay [2] has as its system Plasmodium falciparum. Put plainly: GSK_TCMDC: Inhibition of Plasmodium falciparum Dd2 in whole red blood cells, using parasite LDH activity as an index of growth. Test compounds present at 2uM.
Another assay concerns HepG2. Put plainly: GSK_TCMDC: Percent inhibition of human HepG2 cell line. Test compounds present at 10uM.

“And” between values parts separate entries of the source, which are not always exact repeats. Equal values may be shown once.

In general, Inhibition refers to how much of the control response was suppressed. The low end stands for a response near the control, the high end for a response far below the control. On to `CCCCCCN1CCC(CNCc2cccc([N+](=O)[O-])c2)CC1.O=C(O)C(F)(F)F`, for which the Inhibition in the assay with Plasmodium falciparum [1] was found to be 95%; in the assay on Plasmodium falciparum [2], 15%; with HepG2, 16%.

For the molecule `COc1cc(C(=O)N2CCOC(CCN3CCc4c(c5ccccc5n4C)C3)(c3ccc(Cl)c(Cl)c3)C2)cc(OC)c1OC` (stereo not drawn), the Inhibition with Plasmodium falciparum [1] was 87%; in the assay on Plasmodium falciparum [2], 68%; in the assay on HepG2, 16%.

For the molecule `Cc1cc(Nc2ccc(O)cc2)nc2cc(O)ccc12.Cl`, the Inhibition with Plasmodium falciparum [1] came to 100%; in the assay with Plasmodium falciparum [2] it was 9%; with HepG2, 0%.

For `CCC(=O)OC(CCN(CC)CC)(c1ccccc1)c1ccccc1`, the Inhibition with Plasmodium falciparum [1] amounted to 98%; with Plasmodium falciparum [2], 6%; with HepG2 it was 30%.

Consider `Cc1cccc2nc(-c3ccc(-c4cccc(C(=O)N5CCCCC5C(C)O)c4)s3)[nH]c12` (stereo not drawn), for which the Inhibition in the assay with Plasmodium falciparum [1] is reported as 100%; in the assay with Plasmodium falciparum [2], 53%; in the assay with HepG2, 27%.

On to `CC(=O)c1sc(NC(=O)Nc2ccc(C)cc2C)nc1C`, for which the Inhibition in the assay on Plasmodium falciparum [1] came out at 96%; in the assay on Plasmodium falciparum [2], 68%; in the assay with HepG2, 5%.

Take `CC(C)CCN1CCCN(Cc2cccc(NC(=O)c3ccc(Cl)c(Cl)c3)c2)CC1.O=C(O)C(F)(F)F`: the Inhibition is reported as 92% in the assay on Plasmodium falciparum [1], 13% in the assay with Plasmodium falciparum [2] and 35% with HepG2.

With `Fc1ccc2[nH]c(-c3ccc(-c4ccc(CN5CCN(c6ccncc6)CC5)cc4)cc3)nc2c1.O=C(O)C(F)(F)F`, the values for the Inhibition in the assay with Plasmodium falciparum [1], with Plasmodium falciparum [2] and in the assay with HepG2 were 100%, 100% and 37%, respectively.

Consider `Cn1nc(-c2ccc(Cl)cc2)c2cc(C(=O)NCCN3CCOCC3)sc21`, for which the Inhibition with Plasmodium falciparum [1] was found to be 97%; with Plasmodium falciparum [2], 29%; in the assay on HepG2 it was 21%.

In the case of `CCCCCC(C)C(C)c1cc(O)c2c(c1)OC(C)(C)CC2=Cc1ccncc1` (stereo not drawn), the Inhibition in the assay with Plasmodium falciparum [1] was 100%; with Plasmodium falciparum [2] it was 78%; with HepG2 it was 0%.

Turning to `Cc1cc(C2CCN(CCCCNC(=O)c3ccc(NC(=O)c4ccc(Cl)cc4)cc3)CC2)c(C)cc1OCc1ccccn1.Cl`, the Inhibition is reported as 96% in the assay on Plasmodium falciparum [1], 65% in the assay on Plasmodium falciparum [2] and 18% in the assay on HepG2.

Take `CC(CCCCOCCc1ccccc1)NCC(O)c1cc(Cl)c(N)c(Cl)c1` (stereo not drawn): the Inhibition in the assay on Plasmodium falciparum [1] came out at 96%; with Plasmodium falciparum [2], 95%; in the assay with HepG2, 0%.

Consider `COc1cc2c(cc1OC)C(C(=O)Nc1ccc(C(F)(F)F)cc1)C(c1cccs1)N(C)C2=O` (stereo not drawn), for which the Inhibition in the assay with Plasmodium falciparum [1] is recorded as 99%; in the assay on Plasmodium falciparum [2] it was 86%; in the assay on HepG2, 31%.

On to `Brc1cc(Br)c2c(c1)C(NCCCNC1CCNc3c(Br)cc(Br)cc31)CCN2` (stereo not drawn), for which the Inhibition worked out at 98% in the assay with Plasmodium falciparum [1], 25% with Plasmodium falciparum [2] and 18% in the assay with HepG2.

With `COc1cc(F)c2ncc(Cl)c([C@H](O)CN3CCC(NCc4ccc5c(n4)NC(=O)CO5)CC3)c2c1.Cl`, the Inhibition with Plasmodium falciparum [1] stood at 99%; in the assay with Plasmodium falciparum [2], 99%; in the assay with HepG2, 14%.

Turning to `Cc1cccc(-c2ccc(CNC3CCN(CC4Cn5c(=O)ccc6ccc(F)c4c65)CC3)cn2)c1.O=C(O)C(F)(F)F` (stereo not drawn), the Inhibition was 90% in the assay on Plasmodium falciparum [1], 2% in the assay with Plasmodium falciparum [2] and 0% with HepG2.

As to `CCCOc1cc(OCCC)cc(-c2cc(=O)c3ccccc3[nH]2)c1`, the Inhibition was 99% in the assay with Plasmodium falciparum [1], 96% in the assay on Plasmodium falciparum [2] and 33% in the assay with HepG2.

On to `COc1ccc(-c2ccc(CNC3Cc4ccccc4C3)cc2)cc1S(=O)(=O)NCCN1CCCC1.O=C(O)C(F)(F)F`, for which the Inhibition in the assay with Plasmodium falciparum [1] was found to be 100%; in the assay with Plasmodium falciparum [2], 99%; in the assay with HepG2, 30%.

`O=C(Nc1ccc(-c2ccccc2)cc1)Nc1ccc2c(c1)CCNCC2.O=C(O)C(F)(F)F`: the Inhibition was found to be 97% in the assay with Plasmodium falciparum [1], 48% in the assay with Plasmodium falciparum [2] and 41% with HepG2.

Regarding `CN(C)CCCNc1ccnc2cc(Cl)ccc12`, the figures for the Inhibition in the assay on Plasmodium falciparum [1], with Plasmodium falciparum [2] and with HepG2 were 100%, 100% and 10%, respectively.

Turning to `CCOc1cc[nH]c(=O)n1`, the Inhibition with Plasmodium falciparum [1] amounted to 97%; with Plasmodium falciparum [2] it was 95%; in the assay on HepG2, 0%.

For `COC(=O)c1cccc(N2CCN(CCCNC(=O)/C(=C/C=C/c3cc4cc(Cl)c(Cl)cc4[nH]3)OC)CC2)c1.Cl`, the Inhibition is listed as 100% in the assay on Plasmodium falciparum [1], 59% with Plasmodium falciparum [2] and 38% with HepG2.

As for `O=C1Nc2cccc3c2C1(CCCCN1CCC(c2cc4ccncc4[nH]2)CC1)CCC3` (stereo not drawn), the Inhibition was 99% and 97% in the assay with Plasmodium falciparum [1]; 0% with Plasmodium falciparum [2]; 0% in the assay on HepG2.

On to `CCc1cn2c3c(cc(C(=O)N[C@@H](Cc4cc(F)cc(F)c4)[C@H](O)CNC4CCCCC4)cc13)N(C)S(=O)(=O)CC2.O=CO`, for which the Inhibition was 100% with Plasmodium falciparum [1], 99% with Plasmodium falciparum [2] and 9% with HepG2.

In the case of `CCOC(=O)c1cc(C(=O)NCCCCN2CCC(c3ccc(CC)cc3OCC)CC2)ccc1-c1ccc(C(F)(F)F)cc1`, the Inhibition in the assay with Plasmodium falciparum [1] turned out to be 99%; with Plasmodium falciparum [2], 71%; with HepG2, 74%.

In the case of `COc1cc(Nc2ccnc3cc(-c4ccncc4)ccc23)cc(OC)c1OC.Cl`, the values for the Inhibition in the assay with Plasmodium falciparum [1], in the assay with Plasmodium falciparum [2] and with HepG2 were 89%, 39% and 9%, respectively.

For the molecule `Cc1cc(N2CCCN(C)CC2)nc(Nc2ccc(Br)cc2)n1`, the Inhibition is given as 94% in the assay on Plasmodium falciparum [1], 14% with Plasmodium falciparum [2] and 8% with HepG2.

For the molecule `O=C(NCCCCCN1CCC(c2c[nH]c3ccccc23)CC1)c1ccc(Cl)c(Cl)c1`, the Inhibition in the assay with Plasmodium falciparum [1] was determined as 85%; in the assay on Plasmodium falciparum [2] it was 10%; in the assay with HepG2, 48%.

Consider `Br.CC1(C)NC(N)=NC(=N)N1OCCCCOc1ccc(Cl)cc1C1CCCCC1`, for which the Inhibition in the assay on Plasmodium falciparum [1] was found to be 93%; with Plasmodium falciparum [2], 97%; in the assay with HepG2, 56%.

As to `O=C(O)C(F)(F)F.O=C1CCCN1CCCNCc1ccc(-c2ccc(-c3nc4cc(F)ccc4[nH]3)s2)cc1`, the values for the Inhibition in the assay with Plasmodium falciparum [1], with Plasmodium falciparum [2] and in the assay on HepG2 were 100%, 91% and 19%, respectively.

With `Cc1ccc(C(C)C)c(Oc2ccc3nc(N)nc(N)c3c2)c1`, the results for the Inhibition in the assay with Plasmodium falciparum [1], with Plasmodium falciparum [2] and with HepG2 were 96%, 33% and 61%, respectively.
